# From PMC7862700, “An all-to-all approach to the identification of sequence-specific readers for epigenetic DNA modifications on cytosine”
# Key:
# Test in all cases: DAPPL (digital affinity profiling via proximity ligation, sequencing); 10 mM Tris-HCl pH 7.5, 50 mM NaCl, 1 mM DTT, 4% glycerol, room temperature, 30 min; GST-TFs on glutathione beads, 16-mer random dsDNA library, 0.1% formaldehyde crosslink after washing; high values mean tight binding
# Conditions in all cases: protein: recombinant; tags: N-terminal GST; dsDNA, one strand shown
# [1] = biological target: T1, FLI1 (Homo sapiens, UniProt Q01543 1-452)
# T1 sequence: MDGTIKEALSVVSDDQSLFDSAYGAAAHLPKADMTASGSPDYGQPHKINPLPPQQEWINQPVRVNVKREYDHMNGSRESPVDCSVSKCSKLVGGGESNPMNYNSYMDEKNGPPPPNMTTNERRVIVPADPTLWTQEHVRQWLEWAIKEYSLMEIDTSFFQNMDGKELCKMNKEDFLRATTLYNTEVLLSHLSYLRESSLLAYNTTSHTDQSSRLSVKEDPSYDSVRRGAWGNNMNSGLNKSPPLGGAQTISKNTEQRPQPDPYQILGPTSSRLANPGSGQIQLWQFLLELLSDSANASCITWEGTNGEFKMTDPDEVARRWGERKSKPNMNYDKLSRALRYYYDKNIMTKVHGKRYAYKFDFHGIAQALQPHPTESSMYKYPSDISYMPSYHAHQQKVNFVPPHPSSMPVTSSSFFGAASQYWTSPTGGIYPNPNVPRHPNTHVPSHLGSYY
# Procedure, shortened: (§1)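 Binding signal is given per hexamer as its read frequency for a factor divided by its frequency in the tag-only sample. GST-fused human transcription factors were expressed in yeast, captured on glutathione beads, barcoded with DNA and pooled with that sample, then incubated with 200 nmole of a 16-mer random double-stranded DNA library in Tris/NaCl/DTT/glycerol buffer for 30 min at room temperature. The pools were then washed, crosslinked, proximity-ligated, amplified by PCR and sequenced on an Illumina NextSeq500.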
# [2] = biological target: T2, ELK1 (Homo sapiens, UniProt P19419 1-428)
# T2 sequence: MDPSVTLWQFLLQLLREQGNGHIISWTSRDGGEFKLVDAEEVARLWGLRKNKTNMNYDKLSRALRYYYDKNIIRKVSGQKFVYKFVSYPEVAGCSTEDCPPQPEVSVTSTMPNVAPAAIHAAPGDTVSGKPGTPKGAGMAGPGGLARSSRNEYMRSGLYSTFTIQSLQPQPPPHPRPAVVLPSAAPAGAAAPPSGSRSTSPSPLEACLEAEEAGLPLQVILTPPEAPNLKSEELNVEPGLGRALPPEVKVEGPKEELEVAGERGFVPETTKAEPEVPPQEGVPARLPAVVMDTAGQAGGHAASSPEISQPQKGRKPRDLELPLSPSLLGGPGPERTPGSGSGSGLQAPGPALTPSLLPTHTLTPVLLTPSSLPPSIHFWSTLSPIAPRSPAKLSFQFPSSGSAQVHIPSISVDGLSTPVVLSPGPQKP
# Procedure, shortened: as §1
# [3] = biological target: T3, GABPA (Homo sapiens, UniProt Q06546 1-454)
# T3 sequence: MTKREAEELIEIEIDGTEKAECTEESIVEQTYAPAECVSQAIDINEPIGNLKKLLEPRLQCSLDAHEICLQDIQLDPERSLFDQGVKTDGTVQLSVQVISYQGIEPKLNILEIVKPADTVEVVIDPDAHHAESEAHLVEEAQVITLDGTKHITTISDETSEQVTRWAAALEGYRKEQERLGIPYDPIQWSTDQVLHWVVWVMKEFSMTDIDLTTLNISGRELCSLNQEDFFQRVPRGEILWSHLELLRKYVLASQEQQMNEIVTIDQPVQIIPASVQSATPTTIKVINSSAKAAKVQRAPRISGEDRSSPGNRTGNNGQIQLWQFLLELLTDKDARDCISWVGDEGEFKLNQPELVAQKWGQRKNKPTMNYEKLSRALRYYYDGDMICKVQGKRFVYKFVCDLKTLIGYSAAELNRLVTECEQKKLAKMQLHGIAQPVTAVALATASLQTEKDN
# Procedure, shortened: as §1
# [4] = biological target: T4, ERG (Homo sapiens, UniProt P11308 1-479)
# T4 sequence: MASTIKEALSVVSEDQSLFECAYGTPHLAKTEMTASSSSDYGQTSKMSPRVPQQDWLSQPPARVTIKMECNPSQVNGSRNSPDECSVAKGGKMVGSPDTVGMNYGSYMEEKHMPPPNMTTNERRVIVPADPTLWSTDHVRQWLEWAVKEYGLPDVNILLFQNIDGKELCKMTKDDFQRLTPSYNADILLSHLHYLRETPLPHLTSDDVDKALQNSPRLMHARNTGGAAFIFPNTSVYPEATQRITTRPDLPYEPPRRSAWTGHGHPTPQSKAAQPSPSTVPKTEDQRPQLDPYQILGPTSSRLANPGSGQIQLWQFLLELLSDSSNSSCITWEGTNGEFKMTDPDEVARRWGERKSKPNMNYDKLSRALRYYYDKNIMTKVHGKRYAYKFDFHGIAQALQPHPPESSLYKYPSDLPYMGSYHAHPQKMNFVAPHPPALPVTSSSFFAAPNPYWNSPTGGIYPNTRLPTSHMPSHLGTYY
# Procedure, shortened: as §1
# [5] = biological target: ELF1 (Homo sapiens, UniProt P32519 1-619)
# Procedure, shortened: as §1
# [6] = biological target: T5, EHF (Homo sapiens, UniProt Q9NZC4 1-300)
# T5 sequence: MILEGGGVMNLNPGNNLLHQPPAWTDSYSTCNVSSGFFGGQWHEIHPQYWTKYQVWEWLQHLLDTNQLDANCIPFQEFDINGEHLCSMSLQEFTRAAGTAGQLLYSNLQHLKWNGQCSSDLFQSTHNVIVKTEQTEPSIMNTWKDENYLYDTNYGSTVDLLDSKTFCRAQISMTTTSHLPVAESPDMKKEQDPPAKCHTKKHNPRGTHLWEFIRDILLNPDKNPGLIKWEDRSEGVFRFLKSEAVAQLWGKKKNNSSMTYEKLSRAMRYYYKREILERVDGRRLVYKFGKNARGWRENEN
# Procedure, shortened: as §1
# [7] = biological target: SPI1 (Homo sapiens, UniProt P17947 1-270)
# Procedure, shortened: as §1
# [8] = biological target: SPIB (Homo sapiens, UniProt Q01892 1-262)
# Procedure, shortened: as §1
# [9] = biological target: T6, ELK3 (Homo sapiens, UniProt P41970 1-407)
# T6 sequence: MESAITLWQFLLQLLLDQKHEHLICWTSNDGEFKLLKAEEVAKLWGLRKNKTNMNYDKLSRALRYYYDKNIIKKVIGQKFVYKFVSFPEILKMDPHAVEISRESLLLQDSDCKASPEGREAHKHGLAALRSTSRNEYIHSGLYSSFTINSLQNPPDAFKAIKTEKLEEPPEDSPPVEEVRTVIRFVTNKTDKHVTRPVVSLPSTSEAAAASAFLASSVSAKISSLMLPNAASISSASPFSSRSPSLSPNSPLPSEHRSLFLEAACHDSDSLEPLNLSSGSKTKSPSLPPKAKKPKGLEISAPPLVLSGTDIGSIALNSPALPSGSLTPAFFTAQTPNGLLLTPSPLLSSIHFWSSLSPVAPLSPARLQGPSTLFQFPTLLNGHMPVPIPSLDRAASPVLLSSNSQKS
# Procedure, shortened: as §1
# [10] = biological target: T7, FEV (Homo sapiens, UniProt Q99581 1-238)
# T7 sequence: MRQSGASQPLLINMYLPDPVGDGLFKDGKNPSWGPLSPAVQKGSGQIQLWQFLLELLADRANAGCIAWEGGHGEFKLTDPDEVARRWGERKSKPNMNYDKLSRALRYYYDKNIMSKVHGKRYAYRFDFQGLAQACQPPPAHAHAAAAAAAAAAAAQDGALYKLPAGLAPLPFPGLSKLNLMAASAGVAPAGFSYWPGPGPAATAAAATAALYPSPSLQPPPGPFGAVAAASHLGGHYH
# Procedure, shortened: as §1
# [11] = biological target: ETV5 (Homo sapiens, UniProt P41161 1-510)
# Procedure, shortened: as §1
# [12] = biological target: T8, SPIC (Homo sapiens, UniProt Q8N5J4 1-248)
# T8 sequence: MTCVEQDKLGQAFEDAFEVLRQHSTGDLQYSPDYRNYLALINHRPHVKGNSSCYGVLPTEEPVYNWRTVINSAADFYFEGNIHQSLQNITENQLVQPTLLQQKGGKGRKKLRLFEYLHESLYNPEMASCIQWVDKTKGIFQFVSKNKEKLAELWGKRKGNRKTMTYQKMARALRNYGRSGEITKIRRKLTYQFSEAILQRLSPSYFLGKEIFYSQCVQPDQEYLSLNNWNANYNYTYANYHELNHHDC
# Procedure, shortened: as §1
# [13] = biological target: ELF4 (Homo sapiens, UniProt Q99607 1-663)
# Procedure, shortened: as §1
# [14] = biological target: T9, ELK4 (Homo sapiens, UniProt P28324-2 1-405)
# T9 sequence: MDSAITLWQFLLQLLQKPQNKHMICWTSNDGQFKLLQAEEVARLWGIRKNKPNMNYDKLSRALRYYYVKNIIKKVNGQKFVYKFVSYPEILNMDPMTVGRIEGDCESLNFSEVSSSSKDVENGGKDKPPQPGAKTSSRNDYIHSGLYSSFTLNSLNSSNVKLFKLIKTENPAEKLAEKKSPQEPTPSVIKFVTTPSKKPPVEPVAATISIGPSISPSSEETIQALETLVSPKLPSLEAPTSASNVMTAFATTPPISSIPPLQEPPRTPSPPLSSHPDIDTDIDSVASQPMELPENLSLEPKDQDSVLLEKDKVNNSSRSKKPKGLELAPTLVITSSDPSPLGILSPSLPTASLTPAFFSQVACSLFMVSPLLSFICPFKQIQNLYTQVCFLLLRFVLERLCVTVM
# Procedure, shortened: as §1
# [15] = biological target: T10, ETV2 (Homo sapiens, UniProt O00321 1-342)
# T10 sequence: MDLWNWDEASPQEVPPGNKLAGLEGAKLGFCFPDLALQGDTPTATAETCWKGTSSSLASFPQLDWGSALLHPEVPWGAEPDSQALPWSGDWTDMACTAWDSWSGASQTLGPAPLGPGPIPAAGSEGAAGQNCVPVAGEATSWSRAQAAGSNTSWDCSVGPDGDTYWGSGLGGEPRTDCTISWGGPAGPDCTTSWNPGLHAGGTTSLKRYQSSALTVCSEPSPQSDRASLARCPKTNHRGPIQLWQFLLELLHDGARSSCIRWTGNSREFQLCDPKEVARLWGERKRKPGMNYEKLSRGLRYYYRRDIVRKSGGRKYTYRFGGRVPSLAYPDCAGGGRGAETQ
# Procedure, shortened: as §1
# [16] = biological target: T11, ELF3 (Homo sapiens, UniProt P78545 1-371)
# T11 sequence: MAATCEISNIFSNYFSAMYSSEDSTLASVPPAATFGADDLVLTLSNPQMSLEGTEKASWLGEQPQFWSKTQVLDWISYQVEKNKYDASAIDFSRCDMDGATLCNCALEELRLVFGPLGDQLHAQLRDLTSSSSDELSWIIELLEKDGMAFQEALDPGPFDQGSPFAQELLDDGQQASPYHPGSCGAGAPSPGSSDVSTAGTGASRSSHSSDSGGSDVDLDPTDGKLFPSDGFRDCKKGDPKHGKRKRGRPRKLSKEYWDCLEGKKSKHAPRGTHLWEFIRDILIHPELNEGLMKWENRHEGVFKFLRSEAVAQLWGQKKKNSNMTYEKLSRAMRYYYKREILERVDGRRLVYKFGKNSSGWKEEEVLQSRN
# Procedure, shortened: as §1
# [17] = biological target: ETV1 (Homo sapiens, UniProt P50549 1-477)
# Procedure, shortened: as §1
# Sequence of SPIB (Q01892 whole entry): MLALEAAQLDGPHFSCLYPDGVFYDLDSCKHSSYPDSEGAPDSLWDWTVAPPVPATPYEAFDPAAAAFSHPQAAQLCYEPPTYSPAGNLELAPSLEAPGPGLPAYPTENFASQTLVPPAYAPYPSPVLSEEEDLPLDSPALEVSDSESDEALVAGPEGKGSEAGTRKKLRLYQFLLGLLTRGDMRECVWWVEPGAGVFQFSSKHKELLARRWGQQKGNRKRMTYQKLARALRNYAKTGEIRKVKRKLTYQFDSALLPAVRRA
# Sequence of ETV1 (P50549 whole entry): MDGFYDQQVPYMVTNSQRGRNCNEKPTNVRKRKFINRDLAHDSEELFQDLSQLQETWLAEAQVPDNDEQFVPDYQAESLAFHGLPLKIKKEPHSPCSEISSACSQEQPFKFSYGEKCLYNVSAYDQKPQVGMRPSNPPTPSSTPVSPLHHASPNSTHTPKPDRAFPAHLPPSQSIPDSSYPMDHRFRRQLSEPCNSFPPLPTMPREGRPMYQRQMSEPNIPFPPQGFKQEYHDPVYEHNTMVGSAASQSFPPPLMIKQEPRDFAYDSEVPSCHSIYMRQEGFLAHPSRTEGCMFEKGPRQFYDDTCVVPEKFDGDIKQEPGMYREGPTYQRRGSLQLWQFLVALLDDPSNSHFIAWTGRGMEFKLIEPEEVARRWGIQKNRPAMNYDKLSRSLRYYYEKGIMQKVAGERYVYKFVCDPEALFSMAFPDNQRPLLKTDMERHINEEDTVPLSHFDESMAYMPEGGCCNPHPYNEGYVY
# Sequence of ETV5 (P41161 whole entry): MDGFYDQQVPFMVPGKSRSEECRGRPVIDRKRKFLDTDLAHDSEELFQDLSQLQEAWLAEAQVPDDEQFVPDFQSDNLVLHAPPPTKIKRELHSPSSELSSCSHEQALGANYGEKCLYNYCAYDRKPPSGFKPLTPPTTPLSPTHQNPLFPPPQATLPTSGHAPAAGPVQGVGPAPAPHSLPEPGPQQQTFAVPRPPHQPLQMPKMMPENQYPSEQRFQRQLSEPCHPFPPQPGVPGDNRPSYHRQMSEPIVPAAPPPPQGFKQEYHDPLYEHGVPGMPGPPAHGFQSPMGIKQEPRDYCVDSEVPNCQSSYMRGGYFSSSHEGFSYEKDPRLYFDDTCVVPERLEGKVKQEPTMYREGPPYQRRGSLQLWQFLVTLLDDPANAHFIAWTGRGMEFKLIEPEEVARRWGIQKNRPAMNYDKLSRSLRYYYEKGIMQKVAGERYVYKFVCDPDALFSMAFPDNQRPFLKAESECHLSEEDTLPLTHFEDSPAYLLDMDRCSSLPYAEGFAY
# Sequence of ELF4 (Q99607 whole entry): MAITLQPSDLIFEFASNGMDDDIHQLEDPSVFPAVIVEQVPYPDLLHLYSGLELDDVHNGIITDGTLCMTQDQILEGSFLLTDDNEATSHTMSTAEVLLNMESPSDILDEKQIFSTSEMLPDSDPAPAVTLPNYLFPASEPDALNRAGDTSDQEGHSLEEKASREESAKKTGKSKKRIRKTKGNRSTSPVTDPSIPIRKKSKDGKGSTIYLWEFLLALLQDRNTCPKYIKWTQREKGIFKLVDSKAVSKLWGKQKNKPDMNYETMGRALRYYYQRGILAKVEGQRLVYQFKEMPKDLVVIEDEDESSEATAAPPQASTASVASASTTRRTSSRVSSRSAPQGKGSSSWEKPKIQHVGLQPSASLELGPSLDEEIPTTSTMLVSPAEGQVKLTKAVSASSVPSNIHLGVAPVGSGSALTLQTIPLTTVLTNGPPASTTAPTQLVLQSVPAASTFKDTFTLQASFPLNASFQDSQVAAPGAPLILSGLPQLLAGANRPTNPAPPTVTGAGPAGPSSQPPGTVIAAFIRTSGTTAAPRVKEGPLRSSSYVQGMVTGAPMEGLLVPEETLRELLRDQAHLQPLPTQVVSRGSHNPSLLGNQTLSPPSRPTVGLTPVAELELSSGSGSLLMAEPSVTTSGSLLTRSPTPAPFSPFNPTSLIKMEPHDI
# Sequence of ELF1 (P32519 whole entry): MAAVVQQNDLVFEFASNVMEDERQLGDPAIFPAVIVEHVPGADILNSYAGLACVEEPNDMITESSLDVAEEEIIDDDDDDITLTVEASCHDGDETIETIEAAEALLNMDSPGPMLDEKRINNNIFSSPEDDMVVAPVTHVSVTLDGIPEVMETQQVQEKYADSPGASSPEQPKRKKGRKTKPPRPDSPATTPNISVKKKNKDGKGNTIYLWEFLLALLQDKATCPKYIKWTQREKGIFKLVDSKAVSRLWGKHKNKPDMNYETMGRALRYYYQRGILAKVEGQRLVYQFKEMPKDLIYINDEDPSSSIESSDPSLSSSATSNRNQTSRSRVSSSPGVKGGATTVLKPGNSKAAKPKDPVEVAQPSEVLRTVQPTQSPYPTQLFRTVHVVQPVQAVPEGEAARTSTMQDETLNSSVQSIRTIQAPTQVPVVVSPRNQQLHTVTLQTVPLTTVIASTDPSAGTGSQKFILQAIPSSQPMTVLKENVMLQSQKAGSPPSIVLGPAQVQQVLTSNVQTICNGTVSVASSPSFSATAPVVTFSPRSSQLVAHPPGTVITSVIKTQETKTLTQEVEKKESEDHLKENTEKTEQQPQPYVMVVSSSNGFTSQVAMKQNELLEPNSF
sequence,measurement,setting,value
TGCCAT,binding signal,[1],"1.11 fold enrichment (6-mer frequency, TF over GST control)"
same,binding signal,[2],"1.06 fold enrichment (6-mer frequency, TF over GST control)"
same,binding signal,[3],"1.26 fold enrichment (6-mer frequency, TF over GST control)"
same,binding signal,[4],"1.21 fold enrichment (6-mer frequency, TF over GST control)"
same,binding signal,[5],"1.1 fold enrichment (6-mer frequency, TF over GST control)"
same,binding signal,[6],"1.21 fold enrichment (6-mer frequency, TF over GST control)"
same,binding signal,[7],"1.17 fold enrichment (6-mer frequency, TF over GST control)"
same,binding signal,[8],"1.16 fold enrichment (6-mer frequency, TF over GST control)"
same,binding signal,[9],"1.12 fold enrichment (6-mer frequency, TF over GST control)"
same,binding signal,[10],"1.07 fold enrichment (6-mer frequency, TF over GST control)"
same,binding signal,[11],"1.03 fold enrichment (6-mer frequency, TF over GST control)"
same,binding signal,[12],"1.12 fold enrichment (6-mer frequency, TF over GST control)"
same,binding signal,[13],"1.1 fold enrichment (6-mer frequency, TF over GST control)"
same,binding signal,[14],"1.11 fold enrichment (6-mer frequency, TF over GST control)"
same,binding signal,[15],"1.14 fold enrichment (6-mer frequency, TF over GST control)"
same,binding signal,[16],"1.08 fold enrichment (6-mer frequency, TF over GST control)"
same,binding signal,[17],"1.17 fold enrichment (6-mer frequency, TF over GST control)"
TGACGC,binding signal,[1],"1.1 fold enrichment (6-mer frequency, TF over GST control)"
same,binding signal,[2],"1.22 fold enrichment (6-mer frequency, TF over GST control)"
same,binding signal,[3],"1.15 fold enrichment (6-mer frequency, TF over GST control)"
same,binding signal,[4],"1.13 fold enrichment (6-mer frequency, TF over GST control)"
same,binding signal,[5],"1.3 fold enrichment (6-mer frequency, TF over GST control)"
same,binding signal,[6],"1.21 fold enrichment (6-mer frequency, TF over GST control)"
same,binding signal,[7],"1.15 fold enrichment (6-mer frequency, TF over GST control)"
same,binding signal,[8],"1.24 fold enrichment (6-mer frequency, TF over GST control)"
same,binding signal,[9],"1.1 fold enrichment (6-mer frequency, TF over GST control)"
same,binding signal,[10],"1.13 fold enrichment (6-mer frequency, TF over GST control)"
same,binding signal,[11],"1.28 fold enrichment (6-mer frequency, TF over GST control)"
same,binding signal,[12],"1.18 fold enrichment (6-mer frequency, TF over GST control)"
same,binding signal,[13],"1.37 fold enrichment (6-mer frequency, TF over GST control)"
same,binding signal,[14],"1.3 fold enrichment (6-mer frequency, TF over GST control)"
same,binding signal,[15],"1.18 fold enrichment (6-mer frequency, TF over GST control)"
same,binding signal,[16],"1.11 fold enrichment (6-mer frequency, TF over GST control)"
same,binding signal,[17],"1.07 fold enrichment (6-mer frequency, TF over GST control)"
